This passage reports Potency results from PubChem BioAssay (NCATS).

In test [1] the test system is Nanoluciferase (engineered Oplophorus gracilirostris luciferase). Kind of test: Primary Nanoluciferase (NLuc) qHTS assay for identification of artifact compounds. (AID 1845222).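 Further: NLuc secreted into diluted conditioned medium of S16 cells; series mostly up to about 54 µM.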 In short, it runs like this: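 NLuc from S16 cell medium (1:55) plus test compounds, 15 min, room temperature. Luminescence after Nano-Glo (1:100) addition, 5 min.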
On the technique in general: Quantitative high-throughput screening tests each substance at several concentrations.

A short description of test [2]: Primary redox qHTS assay for identification of artifact compounds. (AID 1845223). In short, it runs like this: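 Redox-cycling detection via DTT (250 uM final) oxidation coupled to Amplex Red (25 uM)/HRP (250 mU/mL) in HBSS. 15 min preincubation plus 30 min after DTT, room temperature. Ex/Em 525/598 nm; 4-parameter Hill fit against DMSO and 10 uM DA3003.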

Records with an inconclusive call do not appear. Entries that show only a call come without a potency. Calls of active or inactive are those of the source. The call rests on the fitted dose curve; in most records, active means well fitted curve in the direction sought with a large enough effect; inconclusive means small, poorly fitted or top-dose-only effect, or another doubt; inactive means no such curve, though single readings can be large; an effect the other way counts as inactive or inconclusive.

For `COC(=O)C1=CO[C@@H](O[C@@H]2O[C@H](CO)[C@@H](O)[C@H](O)[C@H]2O)[C@H]2[C@@H]1[C@H](O)C[C@]2(C)O`, the Potency entry in test [1] and in test [2] was “inactive” throughout.
Consider `CC(C)=CCC[C@](C)(O[C@@H]1O[C@H](CO[C@@H]2OC[C@H](O)[C@H](O)[C@H]2O)[C@@H](O)[C@H](O)[C@H]1O)[C@H]1CC[C@]2(C)[C@@H]1[C@H](O)C[C@@H]1[C@@]3(C)CC[C@H](O[C@@H]4O[C@H](CO)[C@@H](O)[C@H](O)[C@H]4O[C@@H]4O[C@H](CO)[C@@H](O)[C@H](O)[C@H]4O)C(C)(C)[C@@H]3CC[C@]12C`, for which the Potency result in test [1] and in test [2] was “inactive” throughout.
For `CC1(C)[C@H]2C[C@H](C/C=C\CCCC(=O)O)[C@@H](NC(=O)c3csc4ccc(O)cc34)[C@@H]1C2`, the Potency entry in test [1] and in test [2] was “inactive” throughout.
`CCCC(=O)Nc1cccc(NC(=O)c2ccccc2Br)c1`: the Potency result in test [1] and in test [2] was “inactive” in each case.
As for `Cc1cc(-n2c(=O)[nH]c(=O)n(C)c2=O)ccc1Oc1ccc(SC(F)(F)F)cc1`, the Potency entry in test [1] and in test [2] was “inactive” each time.
Turning to `O=C1NC(=O)/C(=C/c2cccc(C(F)(F)F)c2)S1`, the Potency entry in test [1] and in test [2] was “inactive” throughout.
For `CC(=O)OCC1=CCC2C(C)(C)CCCC2(C)C12CCC(C)(CC(=O)O)O2` (stereo not drawn), the Potency entry in test [1] and in test [2] was “inactive” throughout.
Consider `COc1c2c(c(C)c3c1C(=O)OC3)OC1(C)CC(O)C34OC(O)(CCC3(C)C1C2)OC4(C)C` (stereo not drawn), for which the Potency entry in test [1] and in test [2] was “inactive” throughout.
In the case of `CO[C@@H]1[C@]2(O)C(=O)N3/C=C\C(C)(C)c4[nH]c5ccccc5c4/C=C\3C(=O)N2[C@]23[C@H](CO)C(C)(C)N2c2ccccc2[C@]13O`, the Potency entry in test [1] and in test [2] was “inactive” each time.
